Measured values as given in article PMC7862700, “An all-to-all approach to the identification of sequence-specific readers for epigenetic DNA modifications on cytosine”.

Experiments:
Assay in all cases: DAPPL (digital affinity profiling via proximity ligation, sequencing); 10 mM Tris-HCl pH 7.5, 50 mM NaCl, 1 mM DTT, 4% glycerol, room temperature, 30 min; GST-TFs on glutathione beads, 16-mer random dsDNA library, 0.1% formaldehyde crosslink after washing; high values mean tight binding
Details in all cases: protein: recombinant; tags: N-terminal GST; dsDNA, one strand shown
[1] = target: T1, FLI1 (Homo sapiens, UniProt Q01543 1-452)
T1 sequence: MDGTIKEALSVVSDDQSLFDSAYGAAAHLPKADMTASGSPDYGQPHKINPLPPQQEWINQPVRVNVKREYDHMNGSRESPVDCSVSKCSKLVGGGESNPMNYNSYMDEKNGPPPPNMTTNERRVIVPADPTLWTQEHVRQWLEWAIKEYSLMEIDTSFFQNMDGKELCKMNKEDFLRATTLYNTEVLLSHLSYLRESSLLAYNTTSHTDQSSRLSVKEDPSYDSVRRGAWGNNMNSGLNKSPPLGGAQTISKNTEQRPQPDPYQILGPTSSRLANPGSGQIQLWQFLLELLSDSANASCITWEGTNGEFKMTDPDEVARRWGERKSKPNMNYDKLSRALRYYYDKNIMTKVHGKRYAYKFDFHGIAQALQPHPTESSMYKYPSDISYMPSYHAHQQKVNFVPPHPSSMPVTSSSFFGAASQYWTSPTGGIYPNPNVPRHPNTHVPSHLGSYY
Procedure, shortened: (§1)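 A tag-only sample was pooled with DNA-barcoded human transcription factors that had been expressed in yeast as GST fusions and captured on glutathione beads. The pools were incubated for 30 min at room temperature with 200 nmole of a random double-stranded 16-mer DNA library in Tris/NaCl/DTT/glycerol buffer, then washed, crosslinked with 0.1% formaldehyde, proximity-ligated (BsaI/T4 ligase, 1 h, 37 °C), PCR-amplified and sequenced on an Illumina NextSeq500. Binding signal is each hexamer's read frequency for a factor divided by its frequency for the tag-only sample.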

[2] = target: T2, ELK1 (Homo sapiens, UniProt P19419 1-428)
T2 sequence: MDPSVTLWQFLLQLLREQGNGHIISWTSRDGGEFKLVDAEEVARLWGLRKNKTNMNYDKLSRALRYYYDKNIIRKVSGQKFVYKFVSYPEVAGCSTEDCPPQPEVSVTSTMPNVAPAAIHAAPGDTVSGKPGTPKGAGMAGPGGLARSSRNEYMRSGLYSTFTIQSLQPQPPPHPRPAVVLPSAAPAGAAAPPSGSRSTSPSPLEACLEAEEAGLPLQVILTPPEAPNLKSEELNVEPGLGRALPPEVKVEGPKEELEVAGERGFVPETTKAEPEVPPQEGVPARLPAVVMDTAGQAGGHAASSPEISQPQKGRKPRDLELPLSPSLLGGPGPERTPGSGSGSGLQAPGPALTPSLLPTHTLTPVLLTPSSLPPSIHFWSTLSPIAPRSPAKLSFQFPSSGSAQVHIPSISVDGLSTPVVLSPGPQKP
Procedure, shortened: as §1

[3] = target: T3, GABPA (Homo sapiens, UniProt Q06546 1-454)
T3 sequence: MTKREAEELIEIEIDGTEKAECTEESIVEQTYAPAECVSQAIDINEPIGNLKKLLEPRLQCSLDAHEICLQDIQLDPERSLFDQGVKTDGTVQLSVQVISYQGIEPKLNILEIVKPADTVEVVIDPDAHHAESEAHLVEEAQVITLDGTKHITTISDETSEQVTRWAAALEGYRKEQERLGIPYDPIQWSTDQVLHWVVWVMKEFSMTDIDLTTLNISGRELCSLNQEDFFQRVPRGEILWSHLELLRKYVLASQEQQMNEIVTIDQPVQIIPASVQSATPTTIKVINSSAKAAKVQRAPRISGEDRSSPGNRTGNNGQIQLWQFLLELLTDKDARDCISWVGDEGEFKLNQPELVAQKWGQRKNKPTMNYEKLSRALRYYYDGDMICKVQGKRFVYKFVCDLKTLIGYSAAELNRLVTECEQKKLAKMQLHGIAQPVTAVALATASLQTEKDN
Procedure, shortened: as §1

[4] = target: T4, ERG (Homo sapiens, UniProt P11308 1-479)
T4 sequence: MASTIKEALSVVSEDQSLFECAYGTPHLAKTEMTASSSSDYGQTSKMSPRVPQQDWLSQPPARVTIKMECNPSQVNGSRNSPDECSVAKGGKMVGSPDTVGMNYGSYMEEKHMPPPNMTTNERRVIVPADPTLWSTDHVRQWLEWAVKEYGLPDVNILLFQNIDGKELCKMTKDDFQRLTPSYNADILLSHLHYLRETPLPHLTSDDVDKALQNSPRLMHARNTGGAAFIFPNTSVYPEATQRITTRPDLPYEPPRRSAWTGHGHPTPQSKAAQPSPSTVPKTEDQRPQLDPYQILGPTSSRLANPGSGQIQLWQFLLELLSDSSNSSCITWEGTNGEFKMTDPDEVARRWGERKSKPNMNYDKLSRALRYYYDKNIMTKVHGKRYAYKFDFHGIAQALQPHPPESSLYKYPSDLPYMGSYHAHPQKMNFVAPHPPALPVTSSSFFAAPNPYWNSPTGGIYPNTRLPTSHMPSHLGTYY
Procedure, shortened: as §1

[5] = target: ELF1 (Homo sapiens, UniProt P32519 1-619)
Procedure, shortened: as §1

[6] = target: T5, EHF (Homo sapiens, UniProt Q9NZC4 1-300)
T5 sequence: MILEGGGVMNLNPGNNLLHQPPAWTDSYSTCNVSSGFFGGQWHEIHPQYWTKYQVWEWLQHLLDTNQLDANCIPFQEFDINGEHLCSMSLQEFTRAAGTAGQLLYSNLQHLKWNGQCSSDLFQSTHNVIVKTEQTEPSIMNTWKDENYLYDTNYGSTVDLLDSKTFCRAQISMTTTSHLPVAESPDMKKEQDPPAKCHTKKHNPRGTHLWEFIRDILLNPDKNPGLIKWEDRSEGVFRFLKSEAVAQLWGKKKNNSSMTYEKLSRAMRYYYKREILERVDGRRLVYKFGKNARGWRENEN
Procedure, shortened: as §1

[7] = target: SPI1 (Homo sapiens, UniProt P17947 1-270)
Procedure, shortened: as §1

[8] = target: SPIB (Homo sapiens, UniProt Q01892 1-262)
Procedure, shortened: as §1

[9] = target: T6, ELK3 (Homo sapiens, UniProt P41970 1-407)
T6 sequence: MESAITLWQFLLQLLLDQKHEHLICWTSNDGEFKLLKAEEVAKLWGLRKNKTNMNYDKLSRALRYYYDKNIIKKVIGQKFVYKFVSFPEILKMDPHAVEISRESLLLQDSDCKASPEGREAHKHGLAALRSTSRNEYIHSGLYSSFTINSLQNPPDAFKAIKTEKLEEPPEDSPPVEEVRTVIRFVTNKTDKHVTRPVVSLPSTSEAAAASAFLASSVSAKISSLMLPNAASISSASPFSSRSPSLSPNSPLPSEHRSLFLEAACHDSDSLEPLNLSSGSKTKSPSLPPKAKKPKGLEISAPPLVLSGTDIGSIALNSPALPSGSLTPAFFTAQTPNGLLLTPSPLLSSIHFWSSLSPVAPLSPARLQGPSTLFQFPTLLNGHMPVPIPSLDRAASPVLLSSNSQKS
Procedure, shortened: as §1

SPIB, sequence (Q01892 whole entry): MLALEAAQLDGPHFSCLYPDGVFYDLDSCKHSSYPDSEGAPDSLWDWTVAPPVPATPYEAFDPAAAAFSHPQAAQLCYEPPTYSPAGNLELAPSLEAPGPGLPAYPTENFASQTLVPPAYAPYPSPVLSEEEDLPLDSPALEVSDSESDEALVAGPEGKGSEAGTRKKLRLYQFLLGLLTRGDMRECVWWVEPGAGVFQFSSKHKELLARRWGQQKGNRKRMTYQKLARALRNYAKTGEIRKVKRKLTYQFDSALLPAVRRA
ELF1, sequence (P32519 whole entry): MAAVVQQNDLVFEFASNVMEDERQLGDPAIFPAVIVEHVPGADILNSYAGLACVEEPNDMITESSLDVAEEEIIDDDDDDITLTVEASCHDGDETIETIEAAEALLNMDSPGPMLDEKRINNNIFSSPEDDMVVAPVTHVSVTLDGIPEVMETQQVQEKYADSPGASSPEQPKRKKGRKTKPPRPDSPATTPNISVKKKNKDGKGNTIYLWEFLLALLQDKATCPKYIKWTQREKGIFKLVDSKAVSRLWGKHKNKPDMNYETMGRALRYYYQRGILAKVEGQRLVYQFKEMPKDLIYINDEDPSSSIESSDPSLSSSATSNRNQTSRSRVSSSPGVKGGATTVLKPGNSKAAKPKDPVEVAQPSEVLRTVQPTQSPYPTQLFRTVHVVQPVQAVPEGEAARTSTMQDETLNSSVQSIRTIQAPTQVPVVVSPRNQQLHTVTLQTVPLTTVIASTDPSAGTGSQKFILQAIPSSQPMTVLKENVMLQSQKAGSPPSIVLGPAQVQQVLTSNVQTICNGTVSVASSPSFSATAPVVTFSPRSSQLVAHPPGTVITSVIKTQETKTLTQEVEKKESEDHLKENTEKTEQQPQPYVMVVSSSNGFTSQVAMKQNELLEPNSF

| Sequence | binding signal [1] | binding signal [2] | binding signal [3] | binding signal [4] | binding signal [5] | binding signal [6] | binding signal [7] | binding signal [8] | binding signal [9] |
| --- | --- | --- | --- | --- | --- | --- | --- | --- | --- |
| CGAAAC | 1.14 fold enrichment (6-mer frequency, TF over GST control) | 1.15 fold enrichment (6-mer frequency, TF over GST control) | 1.08 fold enrichment (6-mer frequency, TF over GST control) | 1.21 fold enrichment (6-mer frequency, TF over GST control) | 1.23 fold enrichment (6-mer frequency, TF over GST control) | 1.17 fold enrichment (6-mer frequency, TF over GST control) | 1.21 fold enrichment (6-mer frequency, TF over GST control) | 1.16 fold enrichment (6-mer frequency, TF over GST control) | 1.07 fold enrichment (6-mer frequency, TF over GST control) |
| GTGACC | 1.29 fold enrichment (6-mer frequency, TF over GST control) | 1.27 fold enrichment (6-mer frequency, TF over GST control) | 1.18 fold enrichment (6-mer frequency, TF over GST control) | 1.24 fold enrichment (6-mer frequency, TF over GST control) | 1.25 fold enrichment (6-mer frequency, TF over GST control) | 1.36 fold enrichment (6-mer frequency, TF over GST control) | 1.32 fold enrichment (6-mer frequency, TF over GST control) | 1.24 fold enrichment (6-mer frequency, TF over GST control) | 1.03 fold enrichment (6-mer frequency, TF over GST control) |
| TAAACC | 1.27 fold enrichment (6-mer frequency, TF over GST control) | 1.22 fold enrichment (6-mer frequency, TF over GST control) | 1.22 fold enrichment (6-mer frequency, TF over GST control) | 1.21 fold enrichment (6-mer frequency, TF over GST control) | 1.26 fold enrichment (6-mer frequency, TF over GST control) | 1.17 fold enrichment (6-mer frequency, TF over GST control) | 1.19 fold enrichment (6-mer frequency, TF over GST control) | 1.31 fold enrichment (6-mer frequency, TF over GST control) | 1.25 fold enrichment (6-mer frequency, TF over GST control) |
| CCACGC | 1.28 fold enrichment (6-mer frequency, TF over GST control) | 1.2 fold enrichment (6-mer frequency, TF over GST control) | 1.28 fold enrichment (6-mer frequency, TF over GST control) | 1.16 fold enrichment (6-mer frequency, TF over GST control) | 1.22 fold enrichment (6-mer frequency, TF over GST control) | 1.12 fold enrichment (6-mer frequency, TF over GST control) | 1.07 fold enrichment (6-mer frequency, TF over GST control) | 1.14 fold enrichment (6-mer frequency, TF over GST control) | 1.31 fold enrichment (6-mer frequency, TF over GST control) |
| AATTGG | 1.38 fold enrichment (6-mer frequency, TF over GST control) | 1.36 fold enrichment (6-mer frequency, TF over GST control) | 1.31 fold enrichment (6-mer frequency, TF over GST control) | 1.34 fold enrichment (6-mer frequency, TF over GST control) | 1.33 fold enrichment (6-mer frequency, TF over GST control) | 1.42 fold enrichment (6-mer frequency, TF over GST control) | 1.4 fold enrichment (6-mer frequency, TF over GST control) | 1.42 fold enrichment (6-mer frequency, TF over GST control) | 1.48 fold enrichment (6-mer frequency, TF over GST control) |
| TCAATG | 1.08 fold enrichment (6-mer frequency, TF over GST control) | 1.13 fold enrichment (6-mer frequency, TF over GST control) | 1.11 fold enrichment (6-mer frequency, TF over GST control) | 1.1 fold enrichment (6-mer frequency, TF over GST control) | 1.04 fold enrichment (6-mer frequency, TF over GST control) | 1.04 fold enrichment (6-mer frequency, TF over GST control) | 1.07 fold enrichment (6-mer frequency, TF over GST control) | 1.11 fold enrichment (6-mer frequency, TF over GST control) | 1.07 fold enrichment (6-mer frequency, TF over GST control) |
| TGCGAA | 1.21 fold enrichment (6-mer frequency, TF over GST control) | 1.2 fold enrichment (6-mer frequency, TF over GST control) | 1.07 fold enrichment (6-mer frequency, TF over GST control) | 1.16 fold enrichment (6-mer frequency, TF over GST control) | 1.23 fold enrichment (6-mer frequency, TF over GST control) | 1.18 fold enrichment (6-mer frequency, TF over GST control) | 1.26 fold enrichment (6-mer frequency, TF over GST control) | 1.22 fold enrichment (6-mer frequency, TF over GST control) | 1.07 fold enrichment (6-mer frequency, TF over GST control) |
